SARS 3CLpro inh-1: SARS-CoV 3CLpro protease inhibition. 0.14% of 290,000 active. recombinant SARS-CoV 3CLpro, quenched FRET peptide cleavage. AID 1706. inhibition, % at 6 µM; in the data active = inhibition above about 12%
Anthrax LF prot: anthrax lethal factor protease inhibition | multiplex microsphere protease cleavage assay, LF | inhibition, % at 10 µM | 0.12% of 360,000 active; also: plate controls were buffer without enzyme for full effect and enzyme alone for no effect
Target sequence (P15917 whole entry, looked up): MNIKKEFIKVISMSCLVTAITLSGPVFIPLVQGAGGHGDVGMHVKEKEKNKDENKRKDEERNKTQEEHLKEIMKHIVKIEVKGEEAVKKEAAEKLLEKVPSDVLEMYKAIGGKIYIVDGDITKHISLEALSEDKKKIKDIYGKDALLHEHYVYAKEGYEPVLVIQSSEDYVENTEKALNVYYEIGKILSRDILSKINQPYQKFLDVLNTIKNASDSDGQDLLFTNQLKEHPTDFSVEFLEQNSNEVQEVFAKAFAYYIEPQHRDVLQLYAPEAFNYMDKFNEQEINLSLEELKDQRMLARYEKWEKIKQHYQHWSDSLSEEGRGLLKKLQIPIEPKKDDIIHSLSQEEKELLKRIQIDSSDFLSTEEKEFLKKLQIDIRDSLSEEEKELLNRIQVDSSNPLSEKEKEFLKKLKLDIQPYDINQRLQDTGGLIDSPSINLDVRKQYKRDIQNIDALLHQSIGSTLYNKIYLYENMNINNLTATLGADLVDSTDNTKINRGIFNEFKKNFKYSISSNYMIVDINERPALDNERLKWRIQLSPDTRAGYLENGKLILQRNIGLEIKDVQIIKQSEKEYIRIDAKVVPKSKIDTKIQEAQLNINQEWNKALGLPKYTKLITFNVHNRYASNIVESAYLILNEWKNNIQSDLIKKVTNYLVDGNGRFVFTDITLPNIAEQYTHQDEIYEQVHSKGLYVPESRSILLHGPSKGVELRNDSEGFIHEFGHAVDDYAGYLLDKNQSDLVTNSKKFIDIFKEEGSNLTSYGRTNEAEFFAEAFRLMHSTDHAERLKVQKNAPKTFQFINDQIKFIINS
Bead autofluor: flagged as autofluorescent in microsphere protease counterscreen; compound autofluorescence counterscreen, microsphere flow cytometry; active compounds read high; fluorescence intensity (test concentration not listed); 3.1% of 360,000 active; in the data active = fluorescence intensity above about 16000; inconclusive = no clear call, values can overlap the other calls
BoNT-A LC inh2: BoNT A light chain protease inhibition; multiplex microsphere protease substrate cleavage, flow cytometry; inhibition, % at 10 µM; 0.17% of 360,000 active; also: plate controls were buffer without enzyme for full effect and enzyme alone for no effect
BoNT-F LC inh: BoNT F light chain protease inhibition; inhibition, % at 10 µM; Multiplex microsphere protease cleavage assay, flow cytometry; 0.22% of 360,000 active; in the data active = inhibition above about 35%, passing the limit was not always enough; inconclusive = no clear call, values can overlap the other calls; also: plate controls were buffer without enzyme for full effect and enzyme alone for no effect
SARS 3CLpro inh-2: SARS 3CLpro inhibition, confirmation assay | QFRET protease activity assay | 36% of 380 active | AID 1879 | shares compounds with SARS 3CLpro inh-1 | inhibition, % at 6 µM; in the data active = inhibition above about 13%
Starred values were filed as active, the others as inactive; ? = inconclusive; · = not tested or not shown; ! = a repeat was not active. A selection: hits, their analogues and other compounds. The true share with any hit is near 3.5%. Rule as the data show it, unless noted: active = inhibition above about 30%; inconclusive = no clear call, values can overlap the other calls; inactive = below that.

SMILES	SARS 3CLpro inh-1	Anthrax LF prot	Bead autofluor	BoNT-A LC inh2	BoNT-F LC inh	SARS 3CLpro inh-2
Cc1nc(-c2ccc(S(=O)(=O)N3CCN(c4ccccc4)CC3)cc2)co1	12*	-2	4288	0	2	2
Cc1nc(N2CCC(C)CC2)c2c(C)c(C(=O)Nc3ccc4c(c3)OCCO4)sc2n1	14*	·	·	·	·	3
C/C(=N\N=C(/N)SC1CC(=O)N(c2cccc(Cl)c2)C1=O)c1cccs1 (centres undefined)	13*	-7	9498	-2	-22	2
Cc1csc(SCC(=O)Nc2ccccc2[N+](=O)[O-])n1	6	12	4340	2	12	·
O=C(O)/C(=C\c1ccc(F)cc1)c1ccc(-c2ccccc2)cc1	13*	4	4234	-2	-10	12
O=C(O)CSCC(=O)N(Cc1ccccc1)c1nc(-c2ccccc2)c(-c2ccccc2)s1	12*	0	5364	1	12	5
CC(C)NC(=O)c1cnc(Sc2ncc(C(F)(F)F)cc2Cl)n1C	2	2	2671	0	2	·
O=C1N/C(=N/S(=O)(=O)Cc2ccccc2)S/C1=C/c1ccc2c(c1)OCO2	13*	-1	3826	-1	-13	2
c1nc(NCC2(N3CCOCC3)CCCCC2)c2ccsc2n1	-4	-3	10412	1	2	·
CCN(CC)S(=O)(=O)c1ccc(N2CC(C(=O)NC3(C)CCS(=O)(=O)C3)CC2=O)cc1 (centres undefined)	·	-3	7646	-1	3	·
CN1CCN2c3ccc(N)cc3CC3(C(=O)NC(=O)NC3=O)C2C1 (centres undefined)	22*	-10	3365	-10	?	63*
O=[N+]([O-])c1cc(C(F)(F)F)cc([N+](=O)[O-])c1NCCNC(=S)Nc1cccc(F)c1	-3	2	5796	0	2	·
CCc1cc(C(=O)c2ccc(C)cc2)c(NC(=O)CCl)s1	20*	-2	2104	0	-4	44*
CSc1nc2nccc(-c3ccc(Cl)cc3)n2n1	4	-3	2518	0	-10	·
CC(NC(=O)CSc1nc2ccccc2c(=O)[nH]1)c1ccccc1 (centres undefined)	5	2	2742	0	4	·
COc1cc(SC)ccc1C(=O)NCCOc1ccc(Cl)cc1	6	-1	2391	0	-1	·
CC1(C)C2CC=C(/C=N/NC(=S)Nc3cccnc3)C1C2 (centres undefined)	15*	3	4456	1	-7	39*
C=CCn1c(=O)c2ccccc2n2c(SCC(=O)/C(C#N)=C(\C)N)nnc12	2	0	24633*!	?	-2	·
CCc1nc(C)ccc1OCC(=O)O	8	-1	3416	0	0	·
CCc1nc(N2CCN(C(=O)CCl)CC2)c2c3c(sc2n1)CC(C)CC3 (centres undefined)	38*	12	4163	0	?	63*
Cc1cc(Cl)ccc1OC(C)C(=O)Nc1ccc(S(=O)(=O)Nc2cnc3ccccc3n2)cc1 (centres undefined)	12*	0	2757	0	-1	8
COc1ccc2[nH]c(=O)c(C(c3nnnn3C3CCCCC3)N3CCN(C)CC3)cc2c1 (centres undefined)	-2	5	9789	0	2	·
COc1ccc(S(=O)(=O)N2CCN(C(=O)Nc3ccccc3OC)CC2)cc1	13*	0	6058	0	0	-2
C=CCNCC(=O)Nc1ccccc1SCC(=O)Nc1ccsc1C(=O)OC	2	0	2628	0	-6	·
Cc1ccc(C)c(N2CCN(C(=O)CCS(=O)(=O)c3ccc4c(c3)NC(=O)C(C)S4)CC2)c1 (centres undefined)	13*	-3	4568	0	-3	3
CC1CC(C)(C)NC(=S)N1CCC(=O)Nc1ccc2c(c1)OCCO2 (centres undefined)	8	-1	3985	-2	-4	·
COC(=O)c1ccc(OC(=O)CN2C(=O)c3ccccc3C2=O)cc1	15*	38*	3709	-6	?	14*
O=C(O)CN1C(=O)/C(=C\c2cc(Br)ccc2OCc2ccc(Cl)cc2)SC1=S	5	2	3920	-5	-24	·
COC(=O)c1ccccc1NC(=O)c1ccc2c(c1)OCCCO2	12*	-2	6355	-1	-10	-2

Screening results as filed in PubChem BioAssay.
